Laboratory results as given in publication PMC5540273 (PLoS ONE, 2017).

What was measured:
Conditions in all cases: concentration: 1 μM, replicates: in singlicate; n = 1
YES = tested on: T1, YES
T1 construct: gene YES1

YSK1 = tested on: T2, YSK1
T2 construct: gene STK25

YSK4 = tested on: T3, YSK4
T3 construct: gene MAP3K19

ZAK = tested on: ZAK
ZAP70 = tested on: ZAP70
p38-alpha = tested on: T4, p38-alpha
T4 construct: gene MAPK14

p38-beta = tested on: T5, p38-beta
T5 construct: gene MAPK11

p38-delta = tested on: p38-delta
p38-gamma = tested on: T6, p38-gamma
T6 construct: gene MAPK12
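Note: KINOMEscan kinase panel screen.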

Compound | %Inh (YES) [%] | %Inh (YSK1) [%] | %Inh (YSK4) [%] | %Inh (ZAK) [%] | %Inh (ZAP70) [%] | %Inh (p38-alpha) [%] | %Inh (p38-beta) [%] | %Inh (p38-delta) [%] | %Inh (p38-gamma) [%]
COc1ccc(Nc2nccc(-c3cccc(NC(=O)c4cc5cc(F)ccc5[nH]4)c3)n2)cc1 [GSK1229782] | 29 | 31 | 79 | 22 | 0 | 27 | 0 | 45 | 48
COc1ccc(Nc2nccc(NCCNC(=O)Nc3ccccc3F)n2)cc1 [GSK1379901] | 23 | 0 | 45 | 37 | 5 | 20 | 0 | 38 | 10
Cc1cccc(-c2nc(-c3ccc(S(C)(=O)=O)cc3)sc2-c2ccnc(NCCc3ccccc3)c2)c1 | 0 | 11 | 0 | 29 | 9 | 82 | 40 | 12 | 16
COc1cccc(NC(=O)NC2CCN(c3ccnc(Nc4ccc(F)cc4)n3)C2)c1 (stereo not drawn) [GSK1379721] | 0 | 10 | 3 | 42 | 0 | 4 | 0 | 35 | 2
Cn1ccc2ncnc(Oc3cccc(C(=O)Nc4ccccc4)c3)c21 | 1 | 0 | 1 | 0 | 0 | 0 | 6 | 3 | 0
Cc1cccc(-c2nc(Nc3ccc4[nH]ncc4c3)c3ccccc3n2)n1 [GW857175] | 13 | 0 | 19 | 0 | 31 | 0 | 32 | 0 | 50
O=C(Nc1n[nH]c2nc(-c3nccs3)c(Br)cc12)C1CCCC1 [SB-742609] | 10 | 5 | 62 | 9 | 0 | 0 | 0 | 47 | 0
Cc1ccc(NC(=O)Nc2cc(C(C)(C)C)nn2-c2ccccc2)cc1 [GSK1014915] | 9 | 0 | 19 | 26 | 0 | 99.7 | 87 | 54 | 50
COc1ccc(C2=C(Nc3cccc(C(=O)O)c3)C(=O)NC2=O)cc1 [SB-390765] | 11 | 0 | 0 | 13 | 0 | 4 | 6 | 2 | 29
